Test systems include DU-145 prostate; K-562 leukemia; MALME-3M melanoma; MDA-MB-231 breast; RXF 393 renal; SF-268 CNS; SF-295 CNS; SF-539 CNS; UACC-257 melanoma; M14 melanoma.
What all share (experiment): NCI-60 one-dose screen, 48 h (100 = growth as untreated, 0 = no growth, -100 = all killed)
Details in all cases: 10 µM unless noted

Compounds without any hit were thinned out: in the full panel of roughly 83,000, 20% have a hit.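 Assay: single dose, 48 h. Readout: percent growth (0 = no net growth; negative = cell death). Active: <10.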 Unmarked numbers belong to inactive results. The source made the active and inactive calls.

With `C/C(=C\c1ccn(-c2ccc(N)c(F)c2)n1)[C@@H]1C[C@@H]2O[C@]2(C)CCC[C@H](C)[C@H](O)[C@@H](C)C(=O)C(C)(C)[C@@H](O)CC(=O)O1`, the growth with DU-145 prostate was -26% (active); in the assay on K-562 leukemia, 10.5%; with MALME-3M melanoma it was 46.3%; in the assay with MDA-MB-231 breast, 19.6%; in the assay with RXF 393 renal, 0.639% (active); in the assay with SF-268 CNS it was 30%. Moreover, the growth was 17.1% in the assay on SF-295 CNS, -26.4% (active) in the assay on SF-539 CNS, 68.7% in the assay with UACC-257 melanoma and 13.3% in the assay on M14 melanoma.

On to `Clc1ccc(CO/N=C(\Cn2ccnc2)c2ccc(Cl)cc2Cl)c(Cl)c1`, for which the growth with DU-145 prostate was 21%; with K-562 leukemia, 1.68% (active); in the assay on MALME-3M melanoma it was -50.8% (active); in the assay on MDA-MB-231 breast, -11.5% (active); in the assay with RXF 393 renal it was -59.8% (active); with SF-268 CNS, 11.6%. Moreover, the growth in the assay with SF-295 CNS was -13.3% (active); in the assay on SF-539 CNS, -55.1% (active); in the assay with UACC-257 melanoma, 6.73% (active); with M14 melanoma, -17.4% (active).

`COc1ccc(S(=O)(=O)N(Cc2ccc3c(c2)C=CC(C)(C)O3)c2ccccc2)cc1OC`: the growth was 96.6% in the assay with DU-145 prostate; 63.2% in the assay on K-562 leukemia; 83.4% in the assay on MALME-3M melanoma; 96.6% with MDA-MB-231 breast; 77.2% in the assay with RXF 393 renal; 87.4% in the assay with SF-268 CNS. For the same compound, the growth in the assay on SF-295 CNS is 70.6%; with SF-539 CNS it was 97.3%; in the assay on UACC-257 melanoma, 61.9%; in the assay with M14 melanoma, 87.6%.

Regarding `c1cnc2[nH]cc(-c3csc(-c4cn(CCCCN5CCOCC5)c5ccccc45)n3)c2c1`, the growth with DU-145 prostate is 70%; in the assay on K-562 leukemia, -38.7% (active); in the assay with MALME-3M melanoma, -25% (active); with MDA-MB-231 breast, 32.8%; in the assay with RXF 393 renal it was 53.7%; in the assay with SF-268 CNS, 49.7%. Moreover, the growth in the assay on SF-295 CNS is 53.9%; in the assay on SF-539 CNS, 80.8%; with UACC-257 melanoma it was 67.8%; in the assay on M14 melanoma, -49.9% (active).

For `C=CC[n+]1ccc(-c2cc[n+](CC=C)cc2)cc1`, the growth in the assay on DU-145 prostate is 107%; with K-562 leukemia, 99.4%; in the assay with MALME-3M melanoma it was 34.1%; in the assay on MDA-MB-231 breast it was 120%; with RXF 393 renal, 99.8%; in the assay with SF-268 CNS, 102%. The growth is 101% with SF-295 CNS, 101% in the assay on SF-539 CNS, 96.9% with UACC-257 melanoma and 109% in the assay on M14 melanoma.

For `C[C@]12CC[C@H]3[C@@H](C[C@@H]4SC(Nc5ccccc5)=N[C@@]45CC(O)CC[C@]35C)[C@@H]1CCC2O` (stereo not given in full), the growth in the assay with DU-145 prostate was 14.2%; in the assay with K-562 leukemia, 4.96% (active); with MALME-3M melanoma, 71.2%; in the assay on MDA-MB-231 breast, 35.8%; in the assay with RXF 393 renal it was -32.3% (active); with SF-268 CNS, 9.68% (active). In addition, the growth is 7.36% (active) in the assay with SF-295 CNS, -34.3% (active) with SF-539 CNS, 69.3% with UACC-257 melanoma and 53.4% in the assay with M14 melanoma.

For `CN1C(=O)C(=Cc2cn(Cc3ccccc3)c3ccccc23)C(=O)N(C)C1=O`, the growth in the assay on DU-145 prostate was 103%; with K-562 leukemia, 51.1%; in the assay with MALME-3M melanoma it was 91.3%; in the assay with MDA-MB-231 breast it was 75.5%; in the assay with RXF 393 renal, 56.9%; in the assay with SF-268 CNS, 95.4%. Moreover, the growth is 34.7% in the assay on SF-295 CNS, 86.2% in the assay with SF-539 CNS, 27.9% with UACC-257 melanoma and 92.6% in the assay on M14 melanoma.

Consider `CN(C)C(=O)Oc1ccc(Br)cc1`, for which the growth in the assay on DU-145 prostate was 107%; in the assay on K-562 leukemia, 96.5%; with MALME-3M melanoma, 98%; with MDA-MB-231 breast, 105%; in the assay with RXF 393 renal it was 107%; in the assay on SF-268 CNS, 110%. Besides, the growth was 91.3% in the assay with SF-295 CNS, 108% in the assay on SF-539 CNS, 95% with UACC-257 melanoma and 104% in the assay with M14 melanoma.

With `COc1ccc2c(c1)c(-c1nc(-c3c[nH]c4ncccc34)cs1)cn2CCN1CCOCC1`, the growth with DU-145 prostate was 45.3%; with K-562 leukemia it was 38.3%; with MALME-3M melanoma it was 71%; in the assay on MDA-MB-231 breast, 51%; in the assay with RXF 393 renal it was 53.7%; in the assay with SF-268 CNS it was 60.9%. For the same compound, the growth in the assay with SF-295 CNS was 62%; in the assay with SF-539 CNS, 48.2%; in the assay on UACC-257 melanoma it was 92.1%; with M14 melanoma it was 49.4%.

Take `Cn1cc(-c2csc(-c3cn(CCCCN4CCCCC4)c4ccccc34)n2)c2cccnc21`: the growth was 21% with DU-145 prostate; -57.8% (active) in the assay on K-562 leukemia; -66.9% (active) in the assay on MALME-3M melanoma; -63.5% (active) in the assay with MDA-MB-231 breast; -84.5% (active) with RXF 393 renal; 1.24% (active) with SF-268 CNS. The growth was -18% (active) in the assay on SF-295 CNS, -73.2% (active) in the assay with SF-539 CNS, -67.3% (active) in the assay with UACC-257 melanoma and -80.3% (active) in the assay with M14 melanoma.

Regarding `Brc1ccc2c(c1)c(-c1nc(-c3c[nH]c4ncccc34)cs1)cn2CCN1CCOCC1`, the growth was 86.5% with DU-145 prostate; 24.3% in the assay with K-562 leukemia; 88.5% in the assay with MALME-3M melanoma; 53.3% in the assay with MDA-MB-231 breast; 74.6% in the assay on RXF 393 renal; 65.4% with SF-268 CNS. Besides, the growth in the assay on SF-295 CNS is 74.4%; with SF-539 CNS it was 61%; in the assay on UACC-257 melanoma, 99.7%; in the assay on M14 melanoma it was 63.8%.

`CC(=O)OC1C(OC/C2=C/C3[C@@H](C(C)C)CC=C(C)[C@@H]3CC(OC(=O)/C=C/c3cn(C)cn3)[C@]3(C)C=C[C@@]2(O)O3)OCC(O)C1O` (stereo not given in full): the growth in the assay with DU-145 prostate was -10.2% (active); with K-562 leukemia, 15.7%; in the assay with MALME-3M melanoma, 48.4%; in the assay on MDA-MB-231 breast, 41.8%; in the assay on RXF 393 renal, -20.6% (active); in the assay on SF-268 CNS, 45.1%. For the same compound, the growth is -3.4% (active) in the assay with SF-295 CNS, 11.9% in the assay with SF-539 CNS, 60.7% with UACC-257 melanoma and -35.7% (active) in the assay with M14 melanoma.

Turning to `CC(=O)Nc1nc2c(s1)CC[C@@]1(C)C2=CC[C@H]2[C@@H]3CC[C@H](O)[C@@]3(C)CC[C@@H]21`, the growth in the assay on DU-145 prostate is 81.7%; in the assay on K-562 leukemia it was 17.5%; in the assay with MALME-3M melanoma it was 56.9%; with MDA-MB-231 breast, 81.5%; with RXF 393 renal, 23.5%; in the assay on SF-268 CNS, 73.4%. Besides, the growth is 36.4% with SF-295 CNS, 8.5% (active) with SF-539 CNS, 82% in the assay with UACC-257 melanoma and 36% in the assay with M14 melanoma.
